# Where “and” joins values, the source holds several entries; their conditions need not be identical. Identical values can stand only once. Results filed as inconclusive are left out. Where a call stands in place of a potency, no number is given. Some structures have more than one record in an assay (separate samples or runs), and their calls can disagree. Calls of active or inactive are those of the source. Unless noted, calls come from the whole dose curve; as a rule, active = well fitted curve in the direction sought with a large enough effect; inconclusive = small, poorly fitted or top-dose-only effect, or another doubt; inactive = no such curve, though single readings can be large; an effect the other way counts as inactive or inconclusive.
# Key:
# [1] = target: Cytochrome P450 1A2 (Homo sapiens) (UniProt P05177); experiment: p450-cyp1a2 (AID 410; calls by dose curve; note: potency is the fitted concentration of half-maximal effect)
# Chain of Cytochrome P450 1A2 (Homo sapiens) (P05177 whole entry, looked up): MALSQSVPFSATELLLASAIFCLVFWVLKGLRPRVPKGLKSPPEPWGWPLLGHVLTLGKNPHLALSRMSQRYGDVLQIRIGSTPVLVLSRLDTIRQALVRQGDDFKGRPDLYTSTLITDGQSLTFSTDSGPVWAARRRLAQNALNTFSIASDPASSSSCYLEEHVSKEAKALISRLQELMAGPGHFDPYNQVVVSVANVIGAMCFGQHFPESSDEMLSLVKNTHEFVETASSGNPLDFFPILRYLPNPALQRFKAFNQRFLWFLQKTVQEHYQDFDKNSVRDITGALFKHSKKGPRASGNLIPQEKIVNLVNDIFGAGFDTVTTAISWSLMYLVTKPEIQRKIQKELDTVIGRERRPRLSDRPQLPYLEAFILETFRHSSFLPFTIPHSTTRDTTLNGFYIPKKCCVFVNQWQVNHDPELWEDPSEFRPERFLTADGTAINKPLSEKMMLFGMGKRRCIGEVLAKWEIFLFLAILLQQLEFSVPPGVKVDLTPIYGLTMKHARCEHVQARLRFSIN
# In short: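 Inhibition was calculated relative to 57 uM furafylline (full inhibition). The reaction used human CYP1A2 at 20nM with Luciferin-ME at its Km, 100uM, driven by an NADPH-regenerating system for 60 min at room temperature.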
# [2] = NFAT Signaling Pathway (AID 444; active = well fitted curve in either direction with a large enough effect, not every such curve was filed as active;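 note: carbachol stimulus at about its EC50 of 1 µM final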); conditions: Jurkat NFAT-bla M1, carbachol, beta-lactamase ratio, 5 h; at 17.2 µM (top of the series) unless noted
# In short: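 Jurkat cells carrying an NFAT-driven β-lactamase reporter and co-transfected muscarinic M1 receptor were treated with compound plus carbachol (1 uM final, an EC50 level) for 5 h at 37 °C. CCF4 loading followed for 1 h at RT; 460/530 nm ratio gave %activity.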
# [3] = target: Glucocorticoid receptor (Homo sapiens) (UniProt P04150); experiment: GR-GFP Redistribution (AID 450;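 active = compounds whose dose series gives a full or clear partial fitted curve of increased nuclear translocation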; note: potency is the fitted concentration of half-maximal effect)
# Chain of Glucocorticoid receptor (Homo sapiens) (P04150 whole entry, looked up, the tested form may be a part): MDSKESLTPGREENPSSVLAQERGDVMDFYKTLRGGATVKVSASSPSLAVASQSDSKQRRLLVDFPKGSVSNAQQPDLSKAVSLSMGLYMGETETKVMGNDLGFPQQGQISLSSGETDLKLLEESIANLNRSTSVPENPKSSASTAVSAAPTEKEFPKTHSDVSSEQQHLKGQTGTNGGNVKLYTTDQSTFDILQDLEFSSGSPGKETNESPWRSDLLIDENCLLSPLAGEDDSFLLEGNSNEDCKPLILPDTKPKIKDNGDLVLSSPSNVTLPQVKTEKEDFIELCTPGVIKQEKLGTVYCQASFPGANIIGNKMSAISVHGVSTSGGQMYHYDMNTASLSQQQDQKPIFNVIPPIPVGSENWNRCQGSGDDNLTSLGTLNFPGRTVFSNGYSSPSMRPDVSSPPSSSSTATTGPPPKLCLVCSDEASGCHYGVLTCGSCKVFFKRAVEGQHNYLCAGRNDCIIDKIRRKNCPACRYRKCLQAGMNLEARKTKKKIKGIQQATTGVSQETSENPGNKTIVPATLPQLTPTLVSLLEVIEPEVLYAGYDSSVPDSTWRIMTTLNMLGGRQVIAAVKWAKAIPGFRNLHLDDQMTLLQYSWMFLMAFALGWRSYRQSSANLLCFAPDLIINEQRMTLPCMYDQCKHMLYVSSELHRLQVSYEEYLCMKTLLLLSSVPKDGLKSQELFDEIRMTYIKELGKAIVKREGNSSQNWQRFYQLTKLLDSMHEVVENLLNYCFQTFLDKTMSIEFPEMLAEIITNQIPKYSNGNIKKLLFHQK
# [4] = target: Glucocorticoid receptor (Homo sapiens) (UniProt P04150); experiment: GR-EFC Redistribution (AID 451; calls by dose curve; note: potency is the fitted concentration of half-maximal effect); conditions: CHO-K1 GR-EFC translocation, beta-gal luminescence, 2 h
# In short: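 CHO-K1 cells stably expressing nuclear-localized β-gal enzyme acceptor and GR fused C-terminally to the enzyme donor fragment; ligand-driven nuclear translocation restores β-gal by complementation. Compounds titrated up to 46 uM final, 2 h at 37 °C; luminescence read.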
# [5] = target: Mitogen-activated protein kinase 10 (Mus musculus) (UniProt Q61831); experiment: JNK3 AlphaScreen Assay (AID 530; active = well fitted curve in either direction with a large enough effect, not every such curve was filed as active;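 note: kinase came from lysate of stimulated human HepG2 cells; signal reports phosphorylation of biotinylated GST-cJun 1-79 at Ser73 with 10 µM ATP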)
# In short: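 JNK3 came from HepG2 lysates pre-activated with IL-1beta and TNF-alpha and phosphorylated biotinylated GST-cJun (1-79) at 10 uM ATP, pH 7.6, room temperature. Compounds were titrated. AlphaScreen signal used anti-phospho-cJun (Ser73) antibody.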
# [6] = target: 3',5'-cyclic-AMP phosphodiesterase 4B (Homo sapiens) (UniProt Q07343); experiment: qHTS Assay for Inhibitors of PDE-IV (AID 607; active = well fitted activation curve with a large enough effect in the main read-out, with a control signal flat, not every such curve was filed as active)
# Chain of 3',5'-cyclic-AMP phosphodiesterase 4B (Homo sapiens) (Q07343 whole entry, looked up): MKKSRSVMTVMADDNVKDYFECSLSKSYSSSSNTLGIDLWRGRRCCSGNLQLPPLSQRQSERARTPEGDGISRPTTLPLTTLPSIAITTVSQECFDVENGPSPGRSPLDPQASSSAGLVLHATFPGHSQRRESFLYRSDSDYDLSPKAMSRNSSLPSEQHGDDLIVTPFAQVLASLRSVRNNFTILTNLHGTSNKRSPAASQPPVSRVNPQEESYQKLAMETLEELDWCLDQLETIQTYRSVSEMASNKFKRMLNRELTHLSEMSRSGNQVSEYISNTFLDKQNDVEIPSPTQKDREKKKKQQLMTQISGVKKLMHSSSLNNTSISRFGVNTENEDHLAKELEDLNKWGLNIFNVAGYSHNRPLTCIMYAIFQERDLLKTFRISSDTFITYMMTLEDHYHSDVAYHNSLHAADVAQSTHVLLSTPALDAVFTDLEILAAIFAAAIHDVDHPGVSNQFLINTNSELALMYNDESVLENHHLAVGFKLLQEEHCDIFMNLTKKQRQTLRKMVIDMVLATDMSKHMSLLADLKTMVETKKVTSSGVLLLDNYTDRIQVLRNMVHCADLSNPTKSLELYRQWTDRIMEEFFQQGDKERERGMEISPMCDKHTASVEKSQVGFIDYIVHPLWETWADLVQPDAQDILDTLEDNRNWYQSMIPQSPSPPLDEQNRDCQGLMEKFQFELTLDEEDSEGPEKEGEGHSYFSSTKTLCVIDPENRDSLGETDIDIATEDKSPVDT
# In short: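 The readout is membrane depolarisation from a cAMP-sensing CNG channel, detected with a potential dye at ex 535/em 590. Cells were HEK293-derived (endogenous PDE-IV) at 1000 cells/well, titrated up to 22.9 uM final.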
# [7] = target: Guanine nucleotide-binding protein G(i) subunit alpha-1 (Homo sapiens) (UniProt P63096); experiment: qHTS Assay for Inhibitors of RGS12 GoLoco Motif Activity (Green Fluorophore) (AID 879);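 note: negative values mean loss of peptide binding seen as reduced polarization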
# In short: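 Fluorescence polarization assay: 50 nM Gαi1 with 10 nM FITC-labeled RGS12 GoLoco peptide in 10 mM Tris pH 7.5, 150 mM NaCl, 0.1 mM GDP, 0.05% NP40, 10 min at room temperature with compound.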
# [8] = target: Cytochrome P450 3A4 (Homo sapiens) (UniProt P08684); experiment: qHTS Assay for Activators of Cytochrome P450 3A4 (AID 885); note: nearly all actives have a fitted effect of over 65% in size
# Chain of Cytochrome P450 3A4 (Homo sapiens) (P08684 whole entry, looked up): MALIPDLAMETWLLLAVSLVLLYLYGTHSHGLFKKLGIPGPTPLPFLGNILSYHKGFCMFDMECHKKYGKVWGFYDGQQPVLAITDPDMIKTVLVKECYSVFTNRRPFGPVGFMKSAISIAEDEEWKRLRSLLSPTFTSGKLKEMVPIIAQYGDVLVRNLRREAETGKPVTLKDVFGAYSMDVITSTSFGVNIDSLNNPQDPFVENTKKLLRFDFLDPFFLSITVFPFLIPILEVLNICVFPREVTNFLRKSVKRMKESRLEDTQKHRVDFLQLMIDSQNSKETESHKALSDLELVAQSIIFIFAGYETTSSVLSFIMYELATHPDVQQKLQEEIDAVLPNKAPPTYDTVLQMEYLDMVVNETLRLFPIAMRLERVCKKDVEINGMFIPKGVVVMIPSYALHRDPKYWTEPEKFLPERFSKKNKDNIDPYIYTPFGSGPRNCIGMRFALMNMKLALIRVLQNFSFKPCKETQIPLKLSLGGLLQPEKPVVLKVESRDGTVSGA
# In short: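 Steps: enzyme/substrate mix dispensed; compound added, 10 min RT; NADPH regeneration solution added, 60 min RT; luciferin detection buffer stops reaction; 20 min later luminescence measured.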
# [9] = target: Cytochrome P450 2D6 (Homo sapiens) (UniProt P10635); experiment: qHTS Assay for Inhibitors and Substrates of Cytochrome P450 2D6 (AID 891);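 note: luciferin methyl ether substrate demethylated by CYP2D6 with NADPH regeneration; nearly all actives have a fitted effect of over 60% in size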
# Chain of Cytochrome P450 2D6 (Homo sapiens) (P10635 whole entry, looked up): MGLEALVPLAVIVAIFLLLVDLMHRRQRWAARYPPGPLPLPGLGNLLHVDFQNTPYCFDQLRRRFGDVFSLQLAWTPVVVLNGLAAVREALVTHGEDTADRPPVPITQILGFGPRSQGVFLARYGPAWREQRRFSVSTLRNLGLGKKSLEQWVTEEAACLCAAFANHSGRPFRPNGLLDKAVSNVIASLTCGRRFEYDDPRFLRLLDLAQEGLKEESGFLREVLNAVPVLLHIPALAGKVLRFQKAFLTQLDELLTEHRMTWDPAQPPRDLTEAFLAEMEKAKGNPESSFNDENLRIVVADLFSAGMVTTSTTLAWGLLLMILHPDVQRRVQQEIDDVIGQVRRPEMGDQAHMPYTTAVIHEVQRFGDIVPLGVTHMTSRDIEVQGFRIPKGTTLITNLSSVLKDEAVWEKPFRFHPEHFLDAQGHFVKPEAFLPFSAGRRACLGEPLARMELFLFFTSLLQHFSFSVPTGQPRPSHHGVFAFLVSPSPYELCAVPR
# In short: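 Human CYP2D6 (5 nM) with 30 uM Luciferin-ME EGE (at Km) in 100 mM KPO4, compound preincubated 10 min, then NADPH regeneration system for 60 min at room temperature. Luciferin read by luminescence; normalized to 1.43 uM quinidine.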
# [10] = qHTS Assay for Identification of Small Molecule Antagonists for Thrombopoietin (TPO) Signaling Pathway (AID 918); conditions: TPO-dependent cell signaling reporter, antagonist mode; note: potency is the fitted concentration of half-maximal effect; nearly all actives have a fitted effect of over 60% in size
# In short: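 First, Ba/F3 reporter cells expressing human TPO receptor were held overnight without IL-3. Next, compound and 26 pM TPO were added. After 24 hrs incubation at 37 C, luciferase luminescence under the Glycoprotein IIb promoter was recorded.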
# [11] = target: Pyruvate kinase (Leishmania mexicana) (UniProt Q27686); experiment: qHTS Validation Assay for Inhibitors of Leishmania Mexicana Pyruvate Kinase (AID 945)
# In short: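 Eight-point qHTS titrations; enzyme 0.2 nM LmPYK (E451W mutant); substrates 0.5 mM PEP, 0.1 mM ADP; 7 mM MgCl2; 1 h room temperature; PKLight luminescence normalized to neutral control.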
# [12] = target: Pyruvate kinase PKM (Homo sapiens) (UniProt P14618); experiment: qHTS Assay for Activators of Human Muscle Pyruvate Kinase (AID 954; active = well fitted curve in the direction sought with a large enough effect, not every such curve was filed as active)
# In short: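 Reaction: 0.1 nM purified PKM2 with 0.5 mM phosphoenolpyruvate and 0.1 mM ADP, room temperature, 1 h. Readout: luciferase-based ATP luminescence after stop reagent. Activators judged against a 0.3 nM enzyme column.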
# [13] = target: Alpha-galactosidase A (Homo sapiens) (UniProt P06280); experiment: Counterscreen for Glucocerebrosidase Inhibitors: qHTS Assay for Human alpha-Galactosidase at pH 4.5 (AID 992)
# Chain of Alpha-galactosidase A (Homo sapiens) (P06280 whole entry, looked up): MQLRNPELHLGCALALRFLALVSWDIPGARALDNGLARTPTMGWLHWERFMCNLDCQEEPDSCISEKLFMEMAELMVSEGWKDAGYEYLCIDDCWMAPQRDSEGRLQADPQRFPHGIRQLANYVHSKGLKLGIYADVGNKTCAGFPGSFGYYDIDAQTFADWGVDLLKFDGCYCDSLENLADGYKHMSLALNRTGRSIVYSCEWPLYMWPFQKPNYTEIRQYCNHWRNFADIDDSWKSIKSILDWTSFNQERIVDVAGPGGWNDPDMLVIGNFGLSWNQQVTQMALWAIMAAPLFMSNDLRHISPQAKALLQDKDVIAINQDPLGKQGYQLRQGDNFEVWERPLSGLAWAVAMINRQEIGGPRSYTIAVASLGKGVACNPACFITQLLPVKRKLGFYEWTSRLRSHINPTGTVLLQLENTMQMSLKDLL
# In short: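 Concentration-response curves (0.7 nM to 77 uM final) were modeled with the Hill equation to give AC50. Reactions: 2 nM enzyme, 80 uM fluorogenic alpha-galactoside, pH 4.5 citric acid buffer, 20 min, room temperature.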
# [14] = target: alpha-glucosidase (Oryza sativa, rice) (UniProt Q653V4); experiment: Counterscreen for Glucocerebrosidase Inhibitors: qHTS Assay for Rice alpha-Glucosidase at pH 5.0 (AID 997)
# In short: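 Rice alpha-glucosidase (4 nM final) with 400 uM 4-methylumbelliferyl-alpha-D-glucopyranoside in citrate buffer pH 5.0, 20 min at room temperature, stopped at pH 10; fluorescence 365/440 nm, compounds 0.7 nM–77 uM, AC50 from Hill fits.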
# [15] = target: ATP-dependent 6-phosphofructokinase (Trypanosoma brucei brucei) (UniProt O15648); experiment: qHTS Assay to Find Inhibitors of T. brucei phosphofructokinase: hit validation (AID 492961);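 note: luminescence reports ADP formed as PFK phosphorylates fructose-6-phosphate with ATP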
# Chain of ATP-dependent 6-phosphofructokinase (Trypanosoma brucei brucei) (O15648 whole entry, looked up): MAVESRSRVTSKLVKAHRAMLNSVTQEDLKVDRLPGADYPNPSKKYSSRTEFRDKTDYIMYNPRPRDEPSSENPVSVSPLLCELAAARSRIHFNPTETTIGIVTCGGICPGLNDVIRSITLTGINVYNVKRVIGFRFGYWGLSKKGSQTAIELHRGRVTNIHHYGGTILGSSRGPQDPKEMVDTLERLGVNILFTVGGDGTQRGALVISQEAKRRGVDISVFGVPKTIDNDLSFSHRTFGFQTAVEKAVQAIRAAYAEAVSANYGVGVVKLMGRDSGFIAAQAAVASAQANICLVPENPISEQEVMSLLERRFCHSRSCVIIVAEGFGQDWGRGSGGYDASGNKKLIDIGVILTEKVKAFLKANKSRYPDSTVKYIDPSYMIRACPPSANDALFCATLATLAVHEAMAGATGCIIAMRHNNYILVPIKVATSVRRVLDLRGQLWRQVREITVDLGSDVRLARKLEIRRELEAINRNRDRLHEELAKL
# In short: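 Percent activity derived from corrected luminescence, normalized between 0x and 1x enzyme controls, then fitted to concentration-response curves. Conditions: 1.25 nM PFK, 0.1 mM ATP, 0.5 mM F6P, 45 min RT.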
# [16] = target: Ubiquitin carboxyl-terminal hydrolase 1 (Homo sapiens) (UniProt O94782); experiment: Inhibitors of USP1/UAF1: Pilot qHTS (AID 504865);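 note: rhodamine fluorescence freed from ubiquitin-rhodamine substrate followed over time; top concentration of the series differs between compounds; nearly all actives have a fitted effect of over 35% in size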
# Chain of Ubiquitin carboxyl-terminal hydrolase 1 (Homo sapiens) (O94782 whole entry, looked up): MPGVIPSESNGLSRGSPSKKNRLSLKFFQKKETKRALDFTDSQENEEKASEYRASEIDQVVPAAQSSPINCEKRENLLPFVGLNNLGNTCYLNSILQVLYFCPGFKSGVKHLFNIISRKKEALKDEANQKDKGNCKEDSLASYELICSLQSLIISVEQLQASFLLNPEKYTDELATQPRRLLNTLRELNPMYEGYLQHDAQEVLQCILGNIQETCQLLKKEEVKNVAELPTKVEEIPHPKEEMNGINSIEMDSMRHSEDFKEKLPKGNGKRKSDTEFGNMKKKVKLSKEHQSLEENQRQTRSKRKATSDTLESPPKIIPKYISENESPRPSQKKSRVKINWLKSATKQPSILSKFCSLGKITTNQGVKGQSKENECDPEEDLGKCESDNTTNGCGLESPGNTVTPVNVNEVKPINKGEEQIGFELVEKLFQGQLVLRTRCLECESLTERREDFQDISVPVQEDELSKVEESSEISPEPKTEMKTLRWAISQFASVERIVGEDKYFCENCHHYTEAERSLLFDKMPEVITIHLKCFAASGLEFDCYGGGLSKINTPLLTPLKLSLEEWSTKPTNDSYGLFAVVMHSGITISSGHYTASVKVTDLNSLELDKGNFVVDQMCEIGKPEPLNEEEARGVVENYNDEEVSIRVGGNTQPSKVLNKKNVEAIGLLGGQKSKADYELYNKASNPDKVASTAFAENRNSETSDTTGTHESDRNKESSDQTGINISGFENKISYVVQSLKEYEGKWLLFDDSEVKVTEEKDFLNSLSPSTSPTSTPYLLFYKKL
# In short: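 USP1/UAF1 complex at 1 nM preincubated 15 min at room temperature with compound, then Ub-Rho substrate added at 150 nM final. Fluorescence (480/540 nm) read kinetically in 50 mM HEPES pH 7.8, 0.5 mM EDTA, 1 mM TCEP, 0.1 mg/ml BSA, 0.01% Tween-20.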
# [17] = target: Luciferin 4-monooxygenase (Photinus pyralis) (UniProt P08659); experiment: Biochemical firefly luciferase enzyme assay for NPC (AID 624030);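 note: purified P. pyralis luciferase at 10 nM with luciferin and ATP substrate; nearly all actives have a fitted effect of over 70% in size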
# In short: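 Counter-screen for direct inhibition of the luciferase enzyme by approved-drug library compounds, run at 10 nM enzyme in 50 mM Tris acetate (final). Luminescence was read within 5 min of enzyme-buffer addition and normalized to PTC124 versus DMSO (0%).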
# [18] = S16 Schwann cell PMP22 intronic element firefly luciferase assay (AID 624032); note: potency is the fitted concentration of half-maximal effect; nearly all actives have a fitted effect of over 30% in size
# In short: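 Rat S16 Schwann cells stably carrying a PMP22 intronic element-driven Fluc reporter were seeded overnight, then exposed to compounds for 24 h at 37 °C. Luminescence was normalized to PTC124 (positive control) and DMSO (0% activity).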
# [19] = qHTS profiling for inhibitors of Plasmodium falciparum proliferation (AID 504749); note: nearly all actives have a fitted effect of over 60% in size; note: potency is the fitted concentration of half-maximal effect; conditions: P. falciparum in erythrocytes, SYBR Green DNA, 72 h; at 28.7 µM (top of the series); parasite line B
# In short: (§1)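 P. falciparum-infected erythrocytes (0.3% parasitemia, 2.5% hematocrit final) were exposed to compounds for 72 h at 37 C in 5% CO2, then lysed with SYBR Green buffer overnight at room temperature; parasite DNA fluorescence was normalized to artemisinin and DMSO controls.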
# AS120 = experiment: as above; conditions: P. falciparum in erythrocytes, SYBR Green DNA, 72 h; series mostly up to 28.7 µM
# In short: as §1
# ATS95 = experiment: as above; conditions: P. falciparum in erythrocytes, SYBR Green DNA, 72 h; series mostly up to 28.7 µM
# In short: as §1
# CP185 = experiment: as above; conditions: P. falciparum in erythrocytes, SYBR Green DNA, 72 h; series mostly up to 28.7 µM
# In short: as §1
# CP192 = experiment: as above; conditions: P. falciparum in erythrocytes, SYBR Green DNA, 72 h; series mostly up to 28.7 µM
# In short: as §1
# CP201 = experiment: as above; conditions: P. falciparum in erythrocytes, SYBR Green DNA, 72 h; series mostly up to 28.7 µM
# In short: as §1
# CP203 = experiment: as above; conditions: P. falciparum in erythrocytes, SYBR Green DNA, 72 h; series mostly up to 28.7 µM
# In short: as §1
# CP211 = experiment: as above; conditions: P. falciparum in erythrocytes, SYBR Green DNA, 72 h; series mostly up to 28.7 µM
# In short: as §1
# CP238 = experiment: as above; conditions: P. falciparum in erythrocytes, SYBR Green DNA, 72 h; series mostly up to 28.7 µM
# In short: as §1
# CP247 = experiment: as above; conditions: P. falciparum in erythrocytes, SYBR Green DNA, 72 h; series mostly up to 28.7 µM
# In short: as §1
smiles,measurement,setting,value
C=C1C(=O)O[C@@H]2[C@@H]1CC/C(C)=C\CC[C@@]1(C)O[C@H]21,Potency,[1],inactive and 12.6 µM (active)
same,"activity change, negative = inhibition",[2],-121% (active)
same,Potency,[3],> 46 µM (inactive) and > 20.6 µM (inactive)
same,Potency,[4],> 46 µM (inactive) and > 20.6 µM (inactive)
same,Potency,[5],inactive
same,Potency,[6],inactive
same,outcome,[7],inactive
same,Potency,[8],inactive
same,Potency,[9],inactive
same,Potency,[10],10 µM (active)
same,Potency,[11],inactive
same,outcome,[12],inactive
same,outcome,[13],inactive
same,outcome,[14],inactive
same,Potency,[15],inactive
same,Potency,[16],inactive
same,Potency,[17],inactive
same,Potency,[18],32.2 µM (active)
same,"activity, negative = inhibition",[19],-27.2% (inactive)
same,Potency,AS120,inactive
same,Potency,ATS95,inactive
same,Potency,CP185,inactive
same,Potency,CP192,inactive
same,Potency,CP201,inactive
same,Potency,CP203,inactive
same,Potency,CP211,inactive
same,Potency,CP238,inactive
same,Potency,CP247,5.01 µM (active)

# Source: PubChem BioAssay (NCATS)
